According to PubChem BioAssay (NCATS):
Inconclusive results are not listed. Where a call stands in place of a potency, no number is given. Values without a mark were called inactive. Activity calls are given as the source filed them. Unless noted, calls follow the shape of the full dose curve.

What was measured:
[1] = Primary qHTS for Huh7 cytotoxicity: counterscreen for inhibitors of MERS-S pseudotyped particle cell entry (AID 1479147); settings: cell viability read-out; series mostly up to 57.1 µM
[2] = Primary qHTS for inhibitors of MERS-S pseudo-typed particle cell entry (AID 1479149); settings: MERS-S pseudotyped particle entry, luciferase; series mostly up to 57.1 µM; also: nearly all actives have a fitted effect of over 60% in size; also: potency is read from the fitted curve at half-maximal effect
[3] = Primary qHTS for Vero E6 cytotoxicity: counterscreen for inhibitors of SARS-S pseudo-typed particle cell entry (AID 1479150); settings: cell viability; series mostly up to 57.1 µM
[4] = Primary qHTS for inhibitors of SARS-S pseudo-typed particle cell entry (AID 1479145); settings: SARS-S pseudotyped particle cell entry, luciferase reporter; series mostly up to 57.1 µM; also: nearly all actives have a fitted effect of over 45% in size; also: potency is read from the fitted curve at half-maximal effect
[5] = Primary qHTS for inhibitors of La Crosse Virus (LACV) - induced cell death in SH-SY5Y cells (AID 1508616; active = well fitted curve in the direction sought with a large enough effect; an effect the other way counts as inactive or inconclusive; also: potency is read from the fitted curve at half-maximal effect;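 as to activity change: top concentration of the series differs between compounds; higher means more rescue of cells from virus-induced death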); settings: SH-SY5Y LACV cytopathicity rescue, ATP luminescence, 6 d; series mostly up to 4.29 µM
Summary of the method: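 SH-SY5Y cells (6000/well) plated 24 h, then given compounds by pin transfer and LACV at 0.01 MOI for 6 days at 37C. Viability measured by ATPLite luminescence, normalized to infected DMSO and uninfected DMSO.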

[6] = target: Calcium and integrin-binding protein 1 (Homo sapiens) (UniProt Q99828); test: Validation qHTS for Identification of Calcium Integrin Binding protein 1 (CIB1) Competitor (AID 1508618; active = well fitted curve in the direction sought with a large enough effect; an effect the other way counts as inactive or inconclusive); settings: CIB1-GST / FITC-alphaIIb peptide fluorescence polarization; series mostly up to 114 µM
Sequence of Calcium and integrin-binding protein 1 (Homo sapiens) (Q99828 whole entry, looked up): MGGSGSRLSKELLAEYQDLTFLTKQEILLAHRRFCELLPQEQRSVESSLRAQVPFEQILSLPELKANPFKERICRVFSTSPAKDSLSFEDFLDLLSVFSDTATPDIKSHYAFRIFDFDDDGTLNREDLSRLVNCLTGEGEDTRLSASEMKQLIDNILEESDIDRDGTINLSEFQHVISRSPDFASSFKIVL
Summary of the method: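 Fluorescence polarization with 1 uM CIB1-GST and 100 nM FITC-alphaIIb peptide in HEPES pH 7.4, NaCl, 5 mM CaCl2, Tween20. Compounds at up to 114 uM final, preincubated with protein 15 min; read after 15 min more at RT.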

[7] = target: Calcium and integrin-binding protein 1 (Homo sapiens) (UniProt Q99828); test: Primary qHTS for Identification of Calcium Integrin Binding Protein 1 (CIB1) Competitor (AID 1508620; active = well fitted curve in the direction sought with a large enough effect; an effect the other way counts as inactive or inconclusive;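 also: GST tagged CIB1 binding a fluorescein labelled alphaIIb integrin peptide tracer; top concentration of the series differs between compounds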); settings: CIB1-GST / FITC-alphaIIb peptide fluorescence polarization; series mostly up to 114 µM
Summary of the method: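 Fluorescence polarization competition: CIB1-GST (1 uM final) preincubated with compound 15 min at room temperature, then FITC-labeled alphaIIb peptide (100 nM final) added for another 15 min. Polarization read at Ex 480/Em 540.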

[8] = Confirmatory qHTS for activators (rescue) of SARS-CoV-2 Cytopathic Effect (CPE) (AID 1508606); settings: Vero E6 SARS-CoV-2 CPE rescue, viability luminescence; series mostly up to 20 µM; also: nearly all actives have a fitted effect of over 70% in size

Q: What does the source list for `CS(=O)(=O)CCNCc1ccc(-c2ccc3ncnc(Nc4ccc(OCc5cccc(F)c5)c(Cl)c4)c3c2)o1`?
A: Potency [1]: inactive; Potency [2]: inactive; Potency [3]: inactive

Q: With `NS(=O)(=O)c1cc2c(cc1C(F)(F)F)NCNS2(=O)=O` as the compound, how does the Potency [1] read?
A: inactive

Q: What about the Potency [2] of the same compound?
A: inactive

Q: What about the Potency [3] of the same compound?
A: inactive

Q: For `Nc1nc(N)c2nc(-c3ccccc3)c(N)nc2n1`, which Potency [4] is on record?
A: inactive

Q: And the Potency [2]?
A: inactive

Q: And the Potency [3]?
A: inactive

Q: With `COc1cc2nc(N3CCN(C(=O)c4ccco4)CC3)nc(N)c2cc1OC` as the compound, how does the Potency [1] read?
A: inactive

Q: And the Potency [2]?
A: inactive

Q: For `O[C@@H](c1cc(C(F)(F)F)nc2c(C(F)(F)F)cccc12)[C@H]1CCCCN1`, which Potency [4] is on record?
A: inactive

Q: What about the Potency [2] of the same compound?
A: inactive

Q: What does the source list for `O=C(O)c1ccc(-n2nc(-c3ccccc3O)nc2-c2ccccc2O)cc1`?
A: Potency [4]: inactive; Potency [3]: inactive

Q: With `Cc1oncc1C(=O)Nc1ccc(C(F)(F)F)cc1` as the compound, how does the Potency [4] read?
A: inactive

Q: And the Potency [2]?
A: inactive

Q: Which Potency [1] does the source give for `CC(C)c1c(C(=O)Nc2ccccc2)c(-c2ccccc2)c(-c2ccc(F)cc2)n1CC[C@@H](O)C[C@@H](O)CC(=O)O` here?
A: inactive

Q: And the Potency [2]?
A: inactive

Q: With `COC(=O)C1=C(C)NC(C)=C(C(=O)OCC(C)C)C1c1ccccc1[N+](=O)[O-]` (configuration not stated) as the compound, how does the Potency [4] read?
A: 35.5 µM (active)

Q: And the Potency [3]?
A: inactive

Q: For `C=C(C)[C@H]1Cc2c(ccc3c2O[C@@H]2COc4cc(OC)c(OC)cc4[C@@H]2C3=O)O1`, which Potency [4] is on record?
A: inactive

Q: And the Potency [2]?
A: inactive

Q: What about the Potency [5] of the same compound?
A: 0.316 µM (active)

Q: And the Potency [6]?
A: inactive

Q: What about the Potency [7] of the same compound?
A: inactive

Q: With `OCCN1CCN(CCCN2c3ccccc3Sc3ccc(Cl)cc32)CC1` as the compound, how does the Potency [4] read?
A: 14.1 µM (active)

Q: What about the Potency [3] of the same compound?
A: inactive

Q: And the Potency [8]?
A: inactive

Q: What does the source list for `C[C@]12CC[C@@H]3c4ccc(O)cc4C[C@@H](CCCCCCCCCS(=O)CCCC(F)(F)C(F)(F)F)[C@H]3[C@@H]1CC[C@@H]2O` (some centres not stated)?
A: Potency [1]: inactive; Potency [2]: inactive; Potency [3]: inactive

Q: With `COc1c(C)c2c(c(O)c1C/C=C(\C)CCC(=O)O)C(=O)OC2` as the compound, how does the Potency [4] read?
A: inactive

Q: And the Potency [3]?
A: inactive

Q: For `Cc1ccc(-n2[nH]c(C)c(N=Nc3cccc(-c4cccc(C(=O)O)c4)c3O)c2=O)cc1C`, which Potency [4] is on record?
A: inactive

Q: What about the Potency [3] of the same compound?
A: inactive

Q: For `Nc1ccc(O)c(C(=O)O)c1`, which Potency [1] is on record?
A: inactive

Q: What about the Potency [2] of the same compound?
A: inactive

Q: And the Potency [3]?
A: inactive

Q: For `CC(C)C[C@H](NC(=O)[C@H](Cc1ccccc1)NC(=O)c1cnccn1)B(O)O`, which Potency [4] is on record?
A: inactive

Q: And the Potency [2]?
A: inactive

Q: With `O=C1[C@H](CC[C@H](O)c2ccc(F)cc2)[C@@H](c2ccc(O)cc2)N1c1ccc(F)cc1` as the compound, how does the Potency [1] read?
A: inactive

Q: What about the Potency [2] of the same compound?
A: inactive

Q: And the Potency [3]?
A: inactive

Q: Which results are given for `CC(C)C[C@H](NC(=O)[C@H](CCc1ccccc1)NC(=O)CN1CCOCC1)C(=O)N[C@@H](Cc1ccccc1)C(=O)N[C@@H](CC(C)C)C(=O)[C@@]1(C)CO1`?
A: Potency [4]: 1 µM (active); Potency [2]: inactive

Q: With `Nc1ccn([C@@H]2O[C@H](CO)[C@@H](O)C2(F)F)c(=O)n1` as the compound, how does the Potency [4] read?
A: 0.794 µM (active)

Q: What about the Potency [3] of the same compound?
A: inactive

Q: Which Potency [1] does the source give for `Cc1[nH]cnc1CN1CCc2c(c3ccccc3n2C)C1=O` here?
A: inactive

Q: And the Potency [2]?
A: inactive

Q: What about the Potency [3] of the same compound?
A: inactive

Q: What does the source list for `NC12CC3CC(CC(C3)C1)C2`?
A: Potency [1]: inactive; Potency [2]: inactive; Potency [3]: inactive

Q: For `CN1CCN(C(c2ccccc2)c2ccccc2)CC1`, which Potency [1] is on record?
A: inactive

Q: What about the Potency [3] of the same compound?
A: inactive

Q: Which results are given for `CCN(CCO)CCCC(C)Nc1ccnc2cc(Cl)ccc12` (configuration not stated)?
A: outcome [1]: inactive [at 5.34 µM]; activity change, negative = inhibition [2]: 3.49% [at 5.34 µM]; outcome [3]: inactive [at 5.34 µM]

Q: Which Potency [1] does the source give for `CN(C)c1ccc(O)c2c1C[C@H]1C[C@H]3[C@H](N(C)C)C(=O)C(C(N)=O)=C(O)[C@@]3(O)C(=O)C1=C2O` here?
A: inactive

Q: What about the Potency [2] of the same compound?
A: inactive

Q: What about the Potency [3] of the same compound?
A: inactive

Q: Which Potency [1] does the source give for `Nc1ncn([C@@H]2O[C@H](CO)[C@@H](O)[C@H]2O)c(=O)n1` here?
A: inactive

Q: What about the Potency [3] of the same compound?
A: inactive

Q: With `Cc1cccc(C)c1NC1=NCCCS1` as the compound, how does the Potency [1] read?
A: inactive

Q: And the Potency [2]?
A: inactive

Q: And the Potency [3]?
A: inactive

Q: And the Potency [5]?
A: inactive

Q: And the Potency [6]?
A: inactive

Q: And the Potency [7]?
A: inactive

Q: With `CCCC(=O)Nc1ccc(OCC(O)CNC(C)C)c(C(C)=O)c1` (configuration not stated) as the compound, how does the Potency [1] read?
A: inactive

Q: What about the Potency [2] of the same compound?
A: inactive

Q: What about the Potency [3] of the same compound?
A: inactive

Q: Which Potency [1] does the source give for `Fc1ccc([C@@H]2CCNC[C@H]2COc2ccc3c(c2)OCO3)cc1` here?
A: inactive

Q: And the Potency [3]?
A: inactive

Q: Which Potency [1] does the source give for `Clc1ccc(COC(Cn2ccnc2)c2ccc(Cl)cc2Cl)cc1` (configuration not stated) here?
A: inactive

Q: And the Potency [2]?
A: 25.1 µM (active)

Q: And the Potency [3]?
A: inactive

Q: What about the Potency [5] of the same compound?
A: inactive

Q: What about the Potency [7] of the same compound?
A: inactive

Q: For `C=C1CC[C@@]2(O)[C@H]3Cc4ccc(O)c5c4[C@@]2(CCN3CC2CC2)[C@H]1O5`, which Potency [1] is on record?
A: inactive

Q: What about the Potency [2] of the same compound?
A: inactive

Q: What about the Potency [3] of the same compound?
A: inactive

Q: And the Potency [5]?
A: inactive

Q: And the Potency [7]?
A: inactive

Q: With `CCCN(CCc1cccs1)[C@H]1CCc2c(O)cccc2C1` as the compound, how does the Potency [1] read?
A: inactive

Q: What about the Potency [2] of the same compound?
A: inactive

Q: And the Potency [3]?
A: inactive

Q: Which Potency [1] does the source give for `COc1cc2c(cc1OC)C(=O)C(CC1CCN(Cc3ccccc3)CC1)C2` (configuration not stated) here?
A: inactive

Q: What about the Potency [3] of the same compound?
A: inactive

Q: Which Potency [1] does the source give for `COc1cc(NC(C)CCCN)c2ncccc2c1` (configuration not stated) here?
A: inactive

Q: What about the Potency [2] of the same compound?
A: inactive

Q: And the Potency [3]?
A: inactive

Q: What does the source list for `COC(=O)C1=C(C)NC(C)=C(C(=O)OC(C)C)C1c1cccc2nonc12` (configuration not stated)?
A: Potency [1]: inactive; Potency [2]: inactive; Potency [3]: inactive

Q: For `COc1nc(N)nc2c1ncn2[C@@H]1O[C@H](CO)[C@@H](O)[C@@H]1O`, which Potency [1] is on record?
A: inactive

Q: What about the Potency [2] of the same compound?
A: inactive

Q: What about the Potency [3] of the same compound?
A: inactive

Q: With `C=C1C[C@@H]2[C@H](CC[C@]3(C)C(=O)CC[C@@H]23)[C@@]2(C)C=CC(=O)C=C12` as the compound, how does the Potency [1] read?
A: inactive

Q: And the Potency [2]?
A: inactive

Q: And the Potency [3]?
A: inactive

Q: What about the Potency [5] of the same compound?
A: inactive

Q: What about the Potency [7] of the same compound?
A: inactive

Q: Which results are given for `Cc1cccc(Nc2ccccc2C(=O)O)c1C`?
A: Potency [1]: inactive; Potency [2]: inactive; Potency [3]: inactive
